Among the test systems are HCT-15 colon; HT29 colon; SNB-75 CNS; SNB-19 CNS; U251 CNS; PC-3 prostate; SK-MEL-5 melanoma; UACC-62 melanoma; LOX IMVI melanoma; SK-MEL-28 melanoma; SK-MEL-2 melanoma; EKVX NSCLC; SN12C renal; UO-31 renal; ACHN renal; CAKI-1 renal; A498 renal; CCRF-CEM leukemia; MOLT-4 leukemia; TK-10 renal.
Holding throughout (assay): NCI-60 one-dose screen, 48 h (100 = growth as untreated, 0 = no growth, -100 = all killed)
Common to all, as to conditions: 10 µM unless noted

The structures appear in SMILES notation. Several values for one entry are separate records, joined by “and”; a condition that tells them apart may be missing. Equal values may be shown once. The panel holds about 83,000 compounds, 20% with a hit somewhere; the sample as a whole holds those more often.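 Step 1: grow cells in 96-well plates. Step 2: add test compound at a single concentration. Step 3: incubate 48 h. Step 4: record percent growth.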 Activity calls are given as the source filed them. The calls were made as follows: active = growth percent below 10; inactive = the rest.

On to `Nc1ccc(N=Nc2ccc(S(=O)(=O)O)cc2)cc1S(=O)(=O)O`, for which the growth with HCT-15 colon was 102% (inactive) and 96.7% (inactive); in the assay with HT29 colon, 118% (inactive) and 96.2% (inactive); in the assay with SNB-75 CNS, 106% (inactive) and 81.6% (inactive); in the assay with SNB-19 CNS, 96.5% (inactive); with U251 CNS, 99.6% (inactive) and 95.5% (inactive); with PC-3 prostate it was 92.2% (inactive) and 74% (inactive). Further, the growth was 111% (inactive) and 103% (inactive) in the assay on SK-MEL-5 melanoma; 104% (inactive) and 94.8% (inactive) in the assay on UACC-62 melanoma; 93.7% (inactive) and 92.1% (inactive) in the assay with LOX IMVI melanoma; 109% (inactive) and 104% (inactive) in the assay on SK-MEL-28 melanoma; 98.7% (inactive) and 82.5% (inactive) in the assay with SK-MEL-2 melanoma; 96.3% (inactive) and 109% (inactive) in the assay on EKVX NSCLC. The growth is 105% (inactive) and 96.1% (inactive) with SN12C renal; 81.4% (inactive) and 93.4% (inactive) with UO-31 renal; 99.8% (inactive) and 100% (inactive) in the assay with ACHN renal; 79.6% (inactive) and 88.4% (inactive) in the assay on CAKI-1 renal; 102% (inactive) and 111% (inactive) in the assay with A498 renal; 83.6% (inactive) and 46.6% (inactive) in the assay on CCRF-CEM leukemia. In the assay on MOLT-4 leukemia, the growth was 108% (inactive) and 117% (inactive).

For `Oc1nc(NCCc2ccccc2)sc1/C=C1\C=Nc2ncccc21`, the growth is 33.5% (inactive) and 36.5% (inactive) in the assay on HCT-15 colon; 27.8% (inactive) and 30.6% (inactive) with HT29 colon; -13.3% (active) and -10.9% (active) in the assay with SNB-75 CNS; 12.1% (inactive) with SNB-19 CNS; 7.63% (active) and 15.8% (inactive) in the assay with U251 CNS; 19.2% (inactive) and 25.9% (inactive) in the assay with PC-3 prostate. For the same compound, the growth with SK-MEL-5 melanoma was -0.16% (active) and 14.5% (inactive); in the assay on UACC-62 melanoma it was -1.3% (active) and -1.44% (active); in the assay on LOX IMVI melanoma, 8.25% (active) and 16.3% (inactive); in the assay with SK-MEL-28 melanoma it was 0.815% (active) and 16% (inactive); in the assay with SK-MEL-2 melanoma, -4.61% (active) and 28.8% (inactive); with EKVX NSCLC it was 40.9% (inactive) and 46% (inactive). For the same compound, the growth was 33.5% (inactive) and 15.9% (inactive) in the assay on SN12C renal; 36.6% (inactive) and 25.2% (inactive) in the assay with UO-31 renal; 18.8% (inactive) and 34.2% (inactive) in the assay on TK-10 renal; -12% (active) and 16% (inactive) in the assay with ACHN renal; -21.3% (active) and -7.55% (active) in the assay on A498 renal; 5.53% (active) and 9.93% (active) with CCRF-CEM leukemia. Moreover, the growth in the assay on MOLT-4 leukemia is 8.59% (active) and 11.4% (inactive).

For `Cc1cccc(/C=C\C(=O)c2ccccc2)c1`, the growth with HCT-15 colon is 89% (inactive) and 101% (inactive); with HT29 colon it was 91.9% (inactive) and 98.7% (inactive); in the assay with SNB-75 CNS it was 90.5% (inactive) and 112% (inactive); in the assay on SNB-19 CNS it was 86.7% (inactive) and 103% (inactive); in the assay on U251 CNS, 64.8% (inactive) and 91.7% (inactive); with PC-3 prostate, 86.3% (inactive) and 82.7% (inactive). Besides, the growth in the assay with SK-MEL-5 melanoma is 106% (inactive) and 95% (inactive); in the assay on UACC-62 melanoma it was 90.2% (inactive) and 105% (inactive); in the assay on LOX IMVI melanoma, 85.3% (inactive) and 93.5% (inactive); in the assay with SK-MEL-28 melanoma, 110% (inactive) and 120% (inactive); with SK-MEL-2 melanoma it was 100% (inactive) and 103% (inactive); with EKVX NSCLC, 97.8% (inactive) and 101% (inactive). In addition, the growth is 89.7% (inactive) and 102% (inactive) in the assay with SN12C renal; 67.3% (inactive) and 82.2% (inactive) in the assay on UO-31 renal; 86.9% (inactive) and 96.3% (inactive) in the assay on TK-10 renal; 124% (inactive) and 110% (inactive) in the assay with ACHN renal; 78.9% (inactive) and 64.5% (inactive) in the assay with CCRF-CEM leukemia; 91.5% (inactive) and 49.1% (inactive) in the assay with MOLT-4 leukemia.

In the case of `CCN(CC)CCOc1ccc2c(c1)C(=O)c1cc(OCCN(CC)CC)ccc1-2`, the growth in the assay on HCT-15 colon is 78.2% (inactive) and 39% (inactive); in the assay on HT29 colon it was 8.16% (active) and 6.92% (active); in the assay with SNB-75 CNS, 74.9% (inactive) and 67.1% (inactive); in the assay with SNB-19 CNS, 83.9% (inactive) and 75.7% (inactive); in the assay with U251 CNS it was 53.6% (inactive) and 61.3% (inactive); in the assay with PC-3 prostate it was 70.6% (inactive) and 35.9% (inactive). Also, the growth was 95% (inactive) and 95.5% (inactive) in the assay with SK-MEL-5 melanoma; 105% (inactive) and 103% (inactive) with UACC-62 melanoma; 52.3% (inactive) and 37.3% (inactive) in the assay on LOX IMVI melanoma; 123% (inactive) and 108% (inactive) in the assay with SK-MEL-28 melanoma; 114% (inactive) and 95.4% (inactive) in the assay on SK-MEL-2 melanoma; 90.5% (inactive) and 59% (inactive) in the assay on EKVX NSCLC. Moreover, the growth in the assay on SN12C renal was 73.2% (inactive) and 61.6% (inactive); with TK-10 renal it was 75.8% (inactive) and 78.1% (inactive); with ACHN renal it was 46.7% (inactive); in the assay on CAKI-1 renal, 85.7% (inactive); in the assay on A498 renal it was 73.9% (inactive) and 90.8% (inactive); with CCRF-CEM leukemia, 55.1% (inactive). Further, the growth with MOLT-4 leukemia was 50.5% (inactive) and -16.2% (active).

Take `CCN(CC)CCCC(C)N(Cc1ccccc1)CC(O)c1ccc(Cl)cc1` (stereo not given): the growth in the assay with HCT-15 colon was 101% (inactive) and 97.9% (inactive); in the assay on HT29 colon, 108% (inactive) and 92.5% (inactive); in the assay with SNB-75 CNS it was 109% (inactive) and 90.6% (inactive); with SNB-19 CNS it was 109% (inactive) and 107% (inactive); in the assay on U251 CNS, 105% (inactive) and 102% (inactive); with PC-3 prostate it was 87.7% (inactive) and 93.2% (inactive). Besides, the growth in the assay with SK-MEL-5 melanoma was 100% (inactive) and 105% (inactive); in the assay with UACC-62 melanoma it was 95.8% (inactive) and 106% (inactive); in the assay with LOX IMVI melanoma, 99.7% (inactive) and 97.5% (inactive); in the assay with SK-MEL-2 melanoma, 105% (inactive) and 103% (inactive); in the assay on EKVX NSCLC it was 106% (inactive) and 96.2% (inactive); with SN12C renal, 100% (inactive) and 104% (inactive). The growth in the assay on UO-31 renal was 94.7% (inactive) and 90.9% (inactive); in the assay on TK-10 renal it was 91.8% (inactive) and 90.4% (inactive); with ACHN renal it was 117% (inactive) and 103% (inactive); with CAKI-1 renal, 109% (inactive); in the assay with A498 renal it was 91% (inactive) and 116% (inactive); in the assay with CCRF-CEM leukemia, 103% (inactive) and 120% (inactive). Also, the growth in the assay on MOLT-4 leukemia is 107% (inactive) and 103% (inactive).

In the case of `O=C1OC2(c3ccccc31)c1ccc(O)c(O)c1Oc1c2ccc(O)c1O`, the growth in the assay on HCT-15 colon is 94.5% (inactive) and 123% (inactive); in the assay with HT29 colon, 102% (inactive) and 116% (inactive); with SNB-75 CNS, 101% (inactive) and 88.3% (inactive); with SNB-19 CNS, 110% (inactive) and 108% (inactive); with U251 CNS, 104% (inactive); in the assay with PC-3 prostate, 81% (inactive) and 89.2% (inactive). Besides, the growth in the assay on SK-MEL-5 melanoma is 106% (inactive) and 100% (inactive); with UACC-62 melanoma, 108% (inactive) and 102% (inactive); in the assay on LOX IMVI melanoma, 90.7% (inactive) and 103% (inactive); with SK-MEL-2 melanoma, 85.1% (inactive); in the assay with EKVX NSCLC, 105% (inactive) and 128% (inactive); in the assay on SN12C renal it was 98.8% (inactive) and 103% (inactive). Further, the growth with UO-31 renal was 90.2% (inactive) and 87.8% (inactive); in the assay with TK-10 renal it was 105% (inactive) and 101% (inactive); in the assay with ACHN renal, 101% (inactive) and 113% (inactive); in the assay with CAKI-1 renal it was 104% (inactive) and 114% (inactive); in the assay on A498 renal it was 114% (inactive) and 97.9% (inactive); with CCRF-CEM leukemia, 90.8% (inactive) and 110% (inactive). In addition, the growth in the assay with MOLT-4 leukemia is 95.4% (inactive) and 121% (inactive).

Turning to `CCOC(=O)C(CNc1ccccc1)C(=O)OCC`, the growth in the assay on HCT-15 colon was 106% (inactive); in the assay on HT29 colon, 105% (inactive); in the assay with SNB-75 CNS, 77.9% (inactive); in the assay with SNB-19 CNS, 91.2% (inactive); in the assay on U251 CNS, 93.5% (inactive); in the assay with PC-3 prostate, 98.2% (inactive). Also, the growth is 100% (inactive) in the assay with SK-MEL-5 melanoma; 103% (inactive) with UACC-62 melanoma; 101% (inactive) in the assay on LOX IMVI melanoma; 103% (inactive) in the assay on SK-MEL-28 melanoma; 109% (inactive) in the assay on SK-MEL-2 melanoma; 105% (inactive) in the assay with SN12C renal. The growth is 84.7% (inactive) in the assay on UO-31 renal; 106% (inactive) in the assay with TK-10 renal; 102% (inactive) with ACHN renal; 94.9% (inactive) in the assay on CAKI-1 renal; 98.5% (inactive) in the assay on MOLT-4 leukemia.

The values are drawn from PubChem BioAssay (NCI).
